# Source: PubChem BioAssay
# KB-V1 cytotox: KB-V1 MDR subline cytotoxicity; Potency, µM (titrated, usually from 46.1 µM), most hits filed as cytotoxic; hit rate 3.4% among 400,000; KB-V1 MDR cells viability, CellTiter-Glo, 72 h; AID 1347076; further: nearly all actives have a fitted effect of over 60% in size
#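 Cells of the MDR subline KB-V1 are plated, dosed with compound at multiple concentrations, and incubated 72 h at 37 degrees C; CellTiter-Glo is then added and luminescence read after 10 min.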
# DT40 TDP1 CPT: DT40-hTDP1 cell growth loss with CPT | chicken DT40 Tdp1-/-;hTDP1 cells + 20 nM CPT, ATP luminescence, 48 h | Potency, µM (top dose mostly 46.2 µM), inactives show top-dose activity change, negative = growth inhibition, hits mostly inhibitors | hit rate 12% among 420,000 | AID 686979; further: nearly all actives have a fitted effect of over 55% in size
#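 Chicken DT40 Tdp1-/- cells stably complemented with human TDP1 were seeded at 400 cells/well in medium containing 20 nM camptothecin, exposed to pin-transferred compounds, and grown at 37 °C for at least 48 hr. Viability was read as ATP luminescence.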
# HT1080NT lethal: kills 2HG-producing HT-1080-NT fibrosarcoma cells; AID 686970; HT-1080-NT fibrosarcoma viability, CellTiter-Glo ATP luminescence, 48 h; hit rate 1.6% among 360,000; Potency, µM (titrated, usually from 46.1 µM), for the others: top-dose activity, negative = less viability, actives largely listed as cytotoxic;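 further: NT is the 2HG producing partner of a matched IDH1 knockdown line; 0% = DMSO-treated cells and -100% = media-only wells without cells; nearly all actives have a fitted effect of over 55% in size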
#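 Viability of the 2HG-overproducing fibrosarcoma line after 48 hours of compound exposure at 37 degrees C was determined by luminescence with CellTiter-Glo, and concentration-effect curves were then fitted and categorized.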
# HT1080 IDH1KD tx: HT-1080 IDH1 knockdown cell toxicity (counter line); hit rate 2% among 360,000; HT-1080 IDH1 knockdown viability, ATP luminescence, 48 h; Potency, µM (doses to about 46.1 µM), for the others: at the top dose activity, negative = toxicity, hits mostly cytotoxic;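 further: 0% = DMSO wells and -100% = cell-free medium wells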
#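 % activity derives from luminescence (CellTiter-Glo), normalised to DMSO and no-cell wells. HT-1080-IDH1KD cells, 750/well, had 48 h compound exposure at 37 °C.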
# DT40 TDP1 no CPT: qHTS for Inhibitors of human tyrosyl-DNA phosphodiesterase 1 (TDP1): qHTS in cells in absence of CPT. DT40 Tdp1-/- hTDP1 cells, no CPT, ATP luminescence, 48 h. Potency, µM (doses to about 46.2 µM), for inactives: top-dose activity change, negative = growth inhibition, hits mostly inhibitors. hit rate 15% among 420,000. AID 686978, 2013; further: nearly all actives have a fitted effect of over 55% in size
#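 Chicken DT40 Tdp1-/- cells complemented with human TDP1, screened without camptothecin (DMSO vehicle only), 400 cells/well. Compounds pin-transferred, cells incubated at 37 °C for at least 48 hr. Growth read as ATP-dependent luminescence (CellTiter-Glo, 30 min at RT).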
# KB-3-1 tox: kills parental KB-3-1 adenocarcinoma cells | Potency, µM (top dose mostly 46.1 µM), hits mostly cytotoxic | hit rate 1.4% among 400,000 | AID 1347075 | KB-3-1 viability, CellTiter-Glo ATP luminescence, 72 h; further: nearly all actives have a fitted effect of over 60% in size
#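 KB-3-1 cells, DMEM (no phenol red) + 10% FBS; compound by pin transfer, 72 h, 37 °C. Readout: CellTiter-Glo luminescence after 10 min. Data normalized, curve-fitted.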
# * hit, by the source's call; i = inactive; ? = inconclusive; nt = not tested or not shown; [ ] = dose if it differs, or a comment. Sampled rows, rich in hits. Any-hit rate of the full collection: about 19%. The call rests on the fitted dose curve; in most records, active means well fitted curve in the direction sought with a large enough effect; inconclusive means small, poorly fitted or top-dose-only effect, or another doubt; inactive means no such curve, though single readings can be large; an effect the other way counts as inactive or inconclusive. Unless noted, on the % scale 0 is the no-effect control and ±100 the full control effect; potency means the concentration at half of the fitted maximal effect.
SMILES,KB-V1 cytotox,DT40 TDP1 CPT,HT1080NT lethal,HT1080 IDH1KD tx,DT40 TDP1 no CPT,KB-3-1 tox
COc1ccc(CN2CCCC(n3cc(C(=O)NC4CCCC4)nn3)C2)c2ccccc12 (stereo not given),nt,2%,nt,nt,-11%,nt
Cc1noc(C)c1-c1ccc2ncnc(NCc3cccs3)c2c1,nt,12µM*,nt,nt,23µM*,nt
O=C1C2C3C=CC([C@@H]2C(=O)N1Cc1cccnc1)C31CC1 (stereo not given in full),i,-13%,2%,-1%,-2%,i
Cc1cc(=O)oc(C)c1C(=O)N1CCN(C(c2ccccc2)c2ccccc2)CC1,i,21µM*,-2%,0%,29µM*,i
COc1ccc(S(=O)(=O)Nc2cccc(-c3ccc4nncn4n3)c2)c(OC)c1,i,?,-17%,-12%,?,i
Cc1ccc(CN2CCSc3ccc(C(=O)NCCc4ccccc4)cc32)cc1,i,23µM*,nt,nt,23µM*,i
COc1ccccc1CNc1nc(Nc2cccc(-c3cnco3)c2)c2sccc2n1,i,18µM*,nt,nt,21µM*,?
O=C(CC1CCCCC1)Nc1ccccc1-c1ccccc1,i,?,2%,5%,21µM*,i
Clc1cc(/C=N\NC2=NCCN2)cc(Cl)n1,i,-21%,-7%,-3%,?,i
CC1=CC(C)(C)NC(=S)N1c1ccc(C)cc1,i,21µM*,?,11µM*,23µM*,i
O[C@H]1C[C@H](c2ccc(Cl)cc2)N(CC2CCCCC2)C[C@@H]1n1cc(C2CC2)nn1,?,5.8µM*,?,?,6.5µM*,?
Cc1nn(C2CCS(=O)(=O)C2)c(C)c1CN(C)C(=O)c1ccc(Cl)cc1 (stereo not given),i,-4%,-5%,-7%,8%,i
Cc1cccc(OCc2nnc(SCC(=O)NCc3ccc4c(c3)OCO4)o2)c1,i,-1%,-11%,-1%,-25%,i
O=C(NCC1CCCO1)c1ccc(NC(=O)c2cccc(Cl)c2)cc1 (stereo not given),?,-5%,0%,-1%,-28%,i
COc1cccc(CNc2ncnc3ccc(-c4c(C)noc4C)cc23)c1,?,nt,nt,nt,nt,i
Nc1cccc(Oc2cnccn2)c1,i,7%,3%,0%,6%,i
Cc1c(NS(=O)(=O)c2ccc(N(C)C3CCCCC3)c([N+](=O)[O-])c2)c(=O)n(-c2ccccc2)n1C,15µM*,?,-4%,-1%,?,?
COC(=O)c1ccc(-c2csc(NC(=O)C3=COCCO3)n2)cc1,i,-15%,-24%,-22%,-13%,i
CC(=O)Nc1ccc(S(=O)(=O)N2CCN(CC(O)COc3ccc4ccccc4c3)CC2)cc1 (stereo not given),?,?,0.71µM*,?,?,i
CCCCCCCOc1ccc(C2(C)NC(=O)NC2=O)cc1 (stereo not given),i,-27%,-17%,-4%,?,i
COc1ccc([C@H]2CC(=O)C=C(c3ccc(NC(C)=O)cc3)C2)cc1OC,i,?,4%,-1%,?,i
c1ccc(C[C@H]2CN=C(Nc3ccccc3)N2CC2CCC2)cc1,i,?,-5%,-24%,?,i
CC(C)CCNC1=CC(=O)CC(c2ccccc2)C1 (stereo not given),i,?,?,?,?,?
O=C(NCCCN1CCOCC1)c1ccc(NS(=O)(=O)c2ccccc2)cc1,i,12%,3%,8%,4%,i
CCOC(=O)c1ccccc1NC(=O)/C=C/c1cc(OC)c(OC)c(OC)c1,i,-20%,-2%,0%,6.5µM*,i
SMILES,KB-V1 cytotox,DT40 TDP1 CPT,HT1080NT lethal,HT1080 IDH1KD tx,DT40 TDP1 no CPT,KB-3-1 tox
COc1ccc(OCc2cc(C(=O)NCC3CCOCC3)no2)c(Cl)c1,i,?,0%,19%,-6%,i
Cc1cc(C)n2c(Nc3ccc4c(c3)OCCO4)c(C(C)C)nc2n1,?,8.2µM*,15%,18%,5.8µM*,i
O=C(NCc1nnc(SCC(=O)N2CCN(c3ccccc3)CC2)o1)c1ccc(F)cc1,i,?,-1%,-9%,21µM*,i
CCC1CN(CC(=O)NC(C)c2cn(C)nc2C)Cc2cc(OC)ccc2O1 (stereo not given),nt,9%[9.04 µM],nt,nt,-6%,nt
COCCCNC(=O)c1cc(S(=O)(=O)N2CCOCC2)ccc1SCc1cccc(OC)c1OC,i,11%,17%,15%,-2%,i
S=C(Nc1ccc(Cl)c(Cl)c1)NC1CCCCC1,16µM*,?,10µM*,?,18µM*,18µM*
O=C(c1ccc2c(=O)n(-c3ccccc3)c(=S)[nH]c2c1)N1CCCCC1,?,6.5µM*,-27%,-27%,6.5µM*,7.3µM*
CCOc1ccc(Br)cc1S(=O)(=O)Nc1ccc(NC(=O)c2ccccc2F)cc1,?,?,-28%,-26%,16µM*,?
Cc1ccc(/C=C/C(=O)N2CCC(Cc3ccccc3)CC2)cc1,21µM*,?,-6%,-4%,?,i
CCCNC(=O)C(Cc1ccccc1C)NC(=O)c1ccc(C(F)(F)F)cc1 (stereo not given),i,0%,12%,11%,-18%,i
CCCc1n(CC(O)COCc2ccccc2)c2ccccc2[n+]1C (stereo not given),i,23µM*,3%,5%,23µM*,i
Cc1cc(C(=O)NP(=O)(N2CC(C)OC(C)C2)N2CC(C)OC(C)C2)c(C)n1C1CC1 (stereo not given),i,-3%,2%,3%,-1%,i
COC(=O)CCCC(=O)N1CCCC(C(=O)c2ccccc2SC)C1 (stereo not given),i,-3%,-1%,4%,21%,i
CCc1cc2c(=O)n(Cc3ccco3)c(SCC(=O)N(C)C3CCS(=O)(=O)C3)nc2s1 (stereo not given),?,-24%,-7%,-12%,?,i
COc1ccc(CN(CC(O)COCc2ccccc2)S(=O)(=O)c2ccccc2Br)cc1OC (stereo not given),?,?,-27%,-26%,16µM*,?
